Assay results: PubChem BioAssay AID1851 (National Center for Advancing Translational Sciences (NCATS), 2009)
Hit rate of the full screen: of about 16,000 compounds, about 5,100 (32%) were called active. Roughly 25% stayed inconclusive and do not appear here. The call rests on the fitted dose curve; in most records, active means well fitted curve in the direction sought with a large enough effect; inconclusive means small, poorly fitted or top-dose-only effect, or effect the other way; inactive means no such curve, though single readings can be large or run the other way. The list shows a part of the results.

target: Cytochrome P450 3A4 (Homo sapiens) (UniProt P08684); assay: Cytochrome panel assay with activity outcomes; details: recombinant CYP, pro-luciferin dealkylation, luminescence, p450-cyp3a4; series mostly up to 57.1 µM; activity, negative = inhibition: at the top concentration
On the % scale 0 is the no-effect control and ±100 the full control effect.

Chain of Cytochrome P450 3A4 (Homo sapiens) (P08684 whole entry, looked up): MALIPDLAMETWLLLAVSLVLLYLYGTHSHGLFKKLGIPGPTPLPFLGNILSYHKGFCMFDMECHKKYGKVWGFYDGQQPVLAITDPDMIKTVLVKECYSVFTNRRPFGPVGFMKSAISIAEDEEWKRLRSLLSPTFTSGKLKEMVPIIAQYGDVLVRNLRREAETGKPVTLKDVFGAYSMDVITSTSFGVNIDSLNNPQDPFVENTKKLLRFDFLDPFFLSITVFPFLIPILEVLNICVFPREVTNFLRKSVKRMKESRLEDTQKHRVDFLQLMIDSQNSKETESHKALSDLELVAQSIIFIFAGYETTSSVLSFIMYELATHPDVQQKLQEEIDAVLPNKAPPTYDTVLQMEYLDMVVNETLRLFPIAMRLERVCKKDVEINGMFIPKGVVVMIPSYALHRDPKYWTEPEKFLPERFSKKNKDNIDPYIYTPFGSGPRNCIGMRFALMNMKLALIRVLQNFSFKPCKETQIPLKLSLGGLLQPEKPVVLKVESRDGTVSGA

AC50, active:
COc1cc2c(CCNC(C)=O)c[nH]c2cc1Cl 15.8 µM, COC(=O)[C@@]1(Cc2ccccc2)[C@H]2c3cc(C(=O)N4CCCC4)n(Cc4c(CO)[nH]cc(C)c4=O)c3C[C@H]2CN1C(=O)c1ccccc1 2.51 µM, COc1ccc(CNc2ncncc2-c2c(C)noc2C)c(OC)c1 1.26 µM, COc1cc(OC)cc(C(=O)NC(=S)NCCc2ccccc2)c1 3.98 µM, COc1ccc(CNc2ccnc(-c3ccc(C(=O)N(C)C)cc3)n2)c(OC)c1 3.98 µM, Cc1nc2cnc(N3CCNCC3)nc2n(Cc2ccc(F)cc2)c1=O 15.8 µM, c1cncc(-c2cc(-n3ccnc3)ncn2)c1 1.58 µM, Cc1cccc(C)c1NC(=O)C(NC=O)c1ccccc1Cl (configuration not stated) 10 µM, O=C(NCc1ccccc1)C(c1ccc(F)cc1)N(Cc1ccco1)C(=O)c1ccccn1 (configuration not stated) 2.24 µM, COCCn1c(=O)c(C)nc2cnc(Oc3ccc(OC)cc3)nc21 15.8 µM, Fc1ccc(Nc2ncncc2-c2ccoc2)cc1 0.501 µM, COc1ccc([N+](=O)[O-])cc1NCc1ccccc1C 12.6 µM, CC1CSc2nc3sc4c(c3c(=O)n21)CCCC4 (configuration not stated) 12.6 µM, COC(=O)c1ccc(C(NC(=O)c2ccco2)[C@]2(C)C[C@H]2C2CCCCC2)cc1 (some centres not stated) 7.94 µM, CCOCCCN1C(=O)CN(C2CCCCC2)C(=O)C1c1ccc(OCC)c(OC)c1 (configuration not stated) 12.6 µM, COc1ccc(-n2c(=O)c(-c3cccc(Cl)c3)nc3cncnc32)cc1 12.6 µM, O=C(CSc1nnc(-c2ccco2)n1-c1ccccc1)NCc1ccco1 15.8 µM, CCCn1c(-c2cccs2)nc2nc3ccccc3nc21 10 µM, O=C(NC1CCCC1)c1cccnc1N1CCCCCC1 14.1 µM, CCC/C=C(\CCC)C(NS(=O)(=O)c1ccc(Cl)cc1)c1ccccc1 (configuration not stated) 7.94 µM, Cc1sc2ncn(CC(=O)NCCCC(=O)N3CCN(c4ncccn4)CC3)c(=O)c2c1C 14.1 µM, Cc1cccc(OCCCCCn2ccnc2)c1 0.562 µM, COc1ccc(-n2c(=O)c(-c3cn(C)c4ccccc34)nc3cnc(OC)nc32)cc1 1.58 µM, Cc1ccc2nc(SCc3nc4c(cnn4-c4ccccc4)c(=O)[nH]3)[nH]c2c1 10 µM, O=C(Nc1ccc(Cl)cc1Cl)c1cccc(N2C(=O)C=CC2=O)c1 1.26 µM, CCn1c(COc2ccc(OC)cc2)nc2ccccc21 1.26 µM, Cc1cccc(NC(=S)N(CCc2nc3cc(C)c(C)cc3[nH]2)Cc2cccnc2)c1 2.24 µM, CCOc1cc2[nH]c(=O)n(CCC(=O)NCc3ccc(OC)cc3)c(=O)c2cc1OCC 3.55 µM, CCOc1ccc(NC(=O)N(C2CCCCC2)C(C)c2ccncc2)cc1 (configuration not stated) 15.8 µM, CN1C(=O)/C(=N\OC(=O)c2cccc3ccccc23)c2ccccc21 28.2 µM, CC(C)c1ccccc1-n1c(SCC(=O)N2CCN(c3ccccc3)CC2)nnc1-c1cccnc1 0.501 µM, COc1ccc(/C=C2\CCCC3C2=NN(C(=O)c2ccco2)C3c2ccc(OC)c(OC)c2)cc1OC (configuration not stated) 7.94 µM, CCOc1ccccc1NC(=O)C1=C(C)NC(=O)NC1c1cccc(OC)c1OC (configuration not stated) 3.98 µM, O=C1Nc2ccc([N+](=O)[O-])cc2C1(O)N1CCCCCC1 (configuration not stated) 3.55 µM, Nc1ccc(N(c2ccccc2)c2ccc(N)cc2)cc1 1.78 µM, COc1ccc(OCCn2c(C)c(/C=N/n3cnnc3)c3ccccc32)cc1 0.501 µM, CCC[C@@H]1C[C@@]1(CCC)C(NC(=O)c1cccs1)c1ccc(Cl)cc1 (some centres not stated) 6.31 µM, CCC(Sc1nc2cc3c(cc2c(=O)n1Cc1ccco1)OCO3)C(=O)Nc1ccccc1OC (configuration not stated) 1.58 µM, COc1ccccc1CNc1ncncc1-c1ccccc1Cl 0.2 µM, COc1ccc(Oc2ncc3ncc(=O)n(CCc4ccccc4)c3n2)cc1 1.26 µM, COc1ccc(-c2nc3c([nH]2)c(=O)n(C)c(=O)n3C)c(OC)c1 1.58 µM, COc1ccc(C2CC(=O)CC(=O)C2n2cncn2)cc1 (configuration not stated) 2.24 µM, O=C(Nc1cccc2ccccc12)c1cn(-c2ccccc2)nc1-c1cccs1 7.94 µM, Cc1ccc(NC(=O)N/C=C/c2ccc(Cl)cc2)cc1 0.0501 µM, CCOC(=O)c1sc(NC(=O)CSc2n[nH]c(-c3ccc(Cl)cc3Cl)n2)c(C#N)c1C 10 µM, COCCn1c(=O)c(-c2cccs2)nc2cnc(Oc3ccccc3)nc21 20 µM

activity, negative = inhibition, inactive:
CCCCN=c1sc(C(=O)OC)cc(=O)n1CCCC -0.264%, CC(=O)Nc1c(C)nn(-c2ccc(C)c(C)c2)c1C -3.89% [at 11.4 µM], CC(=O)OC[C@H]1O[C@@H](O/N=C\[C@@H](C)[C@H](OCc2ccccc2)C(C)C)[C@H](OC(C)=O)[C@@H](OC(C)=O)[C@H]1OC(C)=O -74.7% [at 11.4 µM], CCC(C)NC(=O)C1CCCN(C(=O)NC2CCCCC2)C1 (configuration not stated) 10.7% [at 2.29 µM], NC(=O)/C(=N\O)c1ccccc1 -20.2%, Cc1ccc(C(=O)Nc2cc(Cl)ccc2OC(=O)c2ccc(C)cc2)cc1 -3.15% [at 2.29 µM], Cn1cccc1C(=O)N1CCC2(CCN(Cc3ccccc3)CC2)CC1 -3.29%, CC(=O)N1CCC[C@@]2(CCN(c3ncccn3)C2)C1 -5.73%, O=C(/C=C/c1ccc(Cl)cc1)NCCN1CCOCC1 -23.9%, CC(C)OC(=O)/C(=C\C=C\c1ccccc1)NC(=O)c1ccccc1 14.2%, O=C(c1cccc(F)c1)N1CCC2(CCCN(C(c3ccccc3)c3ccccc3)C2)CC1 -29.9%, O=C(Nc1ccccc1C(=O)O)c1ccc2ccccc2n1 23%, CSc1ccccc1N1CCN(C(=O)Nc2ccc3c(c2)NC(=O)CO3)CC1 8.81%, CCNC(=O)c1ccc(-n2nc(C(F)(F)F)c3c2CCCC3)cc1 -17%, O=C(Nc1cccc(F)c1)Nc1ccccn1 -1.91%, NCCCc1ccc2oc3ccccc3c2c1 0.505% [at 11.4 µM], O=c1cnc2cnc(N3CCOCC3)nc2n1C1CC1 8.49%, COc1ccccc1CN1CCC2(CC1)CCN(S(=O)(=O)c1ccccc1)CC2 9.4%, O=C(O)C(Sc1ccc(Cl)cc1)Sc1ccc(Cl)cc1 12.3% [at 11.4 µM], C=CCn1c(Cc2c[nH]c3ccccc23)nnc1SCC(=O)NCc1ccccc1 -3.87% [at 2.29 µM], CCOc1ccc(NC(=O)c2ccc(OC)cc2)cc1 24.3%, CC(=O)N1CCC2(CC1)CN(c1ccccc1)C2 -17.8%, Nc1c2c(nc3ccccc13)CCC[C@H]2O -4.4%, Nc1ccn([C@H]2O[C@H](CO)[C@@H]3[O][Sn]([c]4ccccc4)([c]4ccccc4)[O][C@H]32)c(=O)n1 25.9% [at 11.4 µM], COc1cccc(Nc2ncc3nc(-c4ccccc4)c(=O)n(Cc4cccs4)c3n2)c1 -21.3%, COc1ccccc1-c1cc(Nc2ccc(F)cc2)ncn1 -29.9%, NC(=O)CSc1nc2sc(-c3ccccc3)cc2c(=O)n1N -22% [at 2.29 µM], O=C(OCc1cccc(F)c1)c1ccc2c(c1)-c1ccccc1C2=O -42.1%, O=C(CNC1CCCCCC1)Nc1ccccc1N1CCCCC1 -25% [at 2.29 µM], COc1ccc(OC(=O)c2ccncc2)cc1 -18.8%, Cc1cccc(-n2c(=O)c3c(n4cnnc24)-c2ccccc2CC32CCCCC2)c1 -17.5% [at 2.29 µM], C#CCCCCCCCCCCCCCCCC(=O)O -17.5%, CC(C)(C)CNC(CO)C12CC3CC(CC(C3)C1)C2 (configuration not stated) -5.44%, N=c1n(CCN2CCOCC2)c2ccccc2n1CC(=O)c1ccc(Cl)c(Cl)c1 11.5% [at 2.29 µM], C[C@@]1(O)CCOC(=O)C1 -3.83% [at 25.6 µM], Clc1ccccc1CSc1nnc(/C=C/c2ccccc2)o1 -23.3%, COc1ccc(C2=Nc3cccc4cccc(c34)N2)cc1 12.5%, O=C1Nc2ccc(F)cc2C12SCCS2 -8.71%, O=C(c1ccncc1)N1CCC2(CC1)CCN(c1ncccn1)CC2 -21.7%, Cc1ncc(CSC(=N)N)n1Cc1ccccc1 6.78% [at 11.4 µM], Cc1cc(=O)c2cc(Cl)ccc2[nH]1 -16.9%, CC(=O)c1c(O)cc(=O)n(-c2ccccc2)c1-c1cccc2ccccc12 5.76%, CC(C)Cn1cnc2c(Sc3c([N+](=O)[O-])ncn3C)nc(N)nc21 -7.97% [at 11.4 µM], COCCn1c(=O)c(-c2cc(F)cc(F)c2)nc2cnc(N(C)C)nc21 14.1%, CCOC(=O)c1c(NC(=O)CSc2nnc(C)s2)sc2c1CCCCC2 -23.9% [at 2.29 µM], Cn1c(=O)c(-c2cccc(Cl)c2)nc2cncnc21 -21.6%, O=C(O)c1cccc(OCCO)c1 -12.1% [at 11.4 µM], O=[N+]([O-])c1ccc(S(=O)(=O)Cc2ccccc2)c2nonc12 -16.7% [at 11.4 µM], Cc1ccc(C(=O)NCC2CCCO2)cc1N1CCCC1=O (configuration not stated) 4.7%, COc1ccc(/C=N/n2c(C)nnc2C)c(OC)c1 -26.8%, COC(=O)[C@@H]1C[C@H]1[C@@H](NC(=O)c1ccccc1)c1ccccc1 14.7%
